# From PubChem BioAssay (NCI)
# This is part of a sample that, as a whole, favours compounds with a hit. Of some 83,000 tested, about 20% had one in any assay.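 Cell lines were cultured in 96-well plates, exposed to a single compound concentration, and assessed for percent growth 48 hours later.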 Values without a mark were called inactive. The source made the active and inactive calls. Rule for the calls: active = growth percent below 10; inactive = the rest.
# Legend:
# Assay in all cases: NCI-60 one-dose screen, 48 h (100 = growth as untreated, 0 = no growth, -100 = all killed)
# [1] = tested on: NCI-H23 lung; settings: 10 µM unless noted
# [2] = tested on: NCI-H226 lung; settings: 10 µM unless noted
# [3] = tested on: NCI-H322M lung; settings: 10 µM unless noted
# [4] = tested on: HOP-62 NSCLC; settings: 10 µM unless noted
# [5] = tested on: NCI-H460 lung; settings: 10 µM unless noted
# [6] = tested on: HOP-92 NSCLC; settings: 10 µM
# [7] = tested on: NCI-H522 lung; settings: 10 µM unless noted
# [8] = tested on: A549/ATCC NSCLC; settings: 10 µM unless noted
# [9] = tested on: 786-0 renal; settings: 10 µM unless noted
# [10] = tested on: COLO 205 colon; settings: 10 µM unless noted
# [11] = tested on: DU-145 prostate; settings: 10 µM unless noted
# [12] = tested on: K-562 leukemia; settings: 10 µM unless noted
# [13] = tested on: MALME-3M melanoma; settings: 10 µM unless noted
# [14] = tested on: MDA-MB-231 breast; settings: 10 µM unless noted
# [15] = tested on: RXF 393 renal; settings: 10 µM unless noted
# [16] = tested on: SF-268 CNS; settings: 10 µM unless noted
# [17] = tested on: SF-295 CNS; settings: 10 µM unless noted
# [18] = tested on: SF-539 CNS; settings: 10 µM unless noted
# [19] = tested on: UACC-257 melanoma; settings: 10 µM unless noted
Compound,growth [1],growth [2],growth [3],growth [4],growth [5],growth [6],growth [7],growth [8],growth [9],growth [10],growth [11],growth [12],growth [13],growth [14],growth [15],growth [16],growth [17],growth [18],growth [19]
C#CCNC1CCC(c2csc(C#C)n2)=C1C (stereo not given),-39.4% (active),75.4%,90.8%,28.2%,98.9%,-50.6% (active),49.7%,96.2%,17.1%,105%,67.6%,63%,-78.3% (active),8.61% (active),117%,78.1%,-28.2% (active),-92.4% (active),80.1%
NS(=O)(=O)c1ccc(-n2cc(CN3CCCCC3)nn2)cc1,107%,98.6%,107%,106%,105%,96.6%,95.8%,105%,109%,119%,108%,94.9%,105%,105%,106%,102%,102%,102%,101%
COc1ccc(N2C(=O)c3cc(Cl)ccc3NC2SCc2ccccc2)cc1 (stereo not given),97%,96.2%,97.1%,102%,109%,92.1%,87.4%,91.5%,92%,114%,106%,88.9%,99.2%,85.1%,101%,98.3%,102%,98.7%,97.7%
COc1cc(OC)c(/C=C/S(=O)(=O)Cc2ccc(OC)c(NCC(=O)NO)c2)c(OC)c1,15.4%,25.6%,45.6%,20.8%,10.8%,51.8%,3.67% (active),22.3%,28.1%,-67.6% (active),13.8%,11.6%,61.8%,25.4%,-0.671% (active),31.9%,6.88% (active),-5.59% (active),62.4%
C=C1CC[C@@H]2[C@]3(C)COC(c4ccccc4)O[C@@H]3CC[C@@]2(C)[C@@H]1C/C=C1/C(=O)OC[C@H]1O (stereo not given in full),96.8%,96.1%,97.1%,110%,99.8%,105%,63.5%,92.6%,111%,108%,92.1%,43.7%,110%,99.3%,127%,97.5%,102%,92.1%,85%
Oc1ccc(CSc2nnc(-c3ccc(Cl)cc3)n2-c2ccccc2)c2cccnc12,31.2%,50.9%,41.6%,16.9%,2.03% (active),16.3%,36.4%,26%,44.2%,88.9%,38.8%,22.1%,29.6%,58.5%,56.3%,30.7%,4.65% (active),22%,29.3%
Cc1cc2nc(C(Cl)Cl)nc(-c3cccs3)n2n1,10.5%,86.7%,-20.6% (active),-2.2% (active),-39% (active),-10.8% (active),46.8%,-23.5% (active),77.5%,-44.3% (active),-26.5% (active),35.3%,39.7%,11.2%,-52.9% (active),28.9%,-9.21% (active),17.5%,33.1%
CN(Cc1ccccc1)S(=O)(=O)/N=C1\NC(=O)NC1=C(Cl)Cl,66.1%,91.7%,95.1%,40.8%,17.9%,73.7%,-21.5% (active),99.4%,22.4%,-26.1% (active),25.7%,1.09% (active),-19.9% (active),-2.3% (active),55.1%,56.1%,98.9%,0.38% (active),68.2%
O=S(=O)(NCCNc1nccc(-n2cnc3ccccc32)n1)c1ccc(Br)cc1,97.3%,76.5%,107%,87.2%,101%,74.2%,87.2%,100%,103%,107%,99.9%,88.4%,103%,88.2%,101%,91.2%,96.5%,96.2%,109%
C#Cc1nc(C(=O)NCCC(=O)Nc2ccc(NC(=O)c3ccc(/C=C/C(=O)c4nccn4C)cc3)cc2)cs1,33.1%,74.9%,62.2%,24.1%,33.9%,120%,14.9%,55.8%,-59.8% (active),56.1%,21.1%,8.97% (active),6.41% (active),5.11% (active),45.8%,33.4%,55.6%,-89.4% (active),78.5%
O=S(=O)(NCCCNc1nccc(-n2cnc3ccccc32)n1)c1ccc(C(F)(F)F)cc1,91.3%,77.8%,103%,87.1%,89.8%,80.2%,70%,86.3%,91.2%,96.4%,94.5%,67.6%,98.4%,83.1%,105%,86.8%,81.2%,87.9%,97.8%
O=S(=O)(NCCCNc1nccc(-c2[nH]c(-c3ccccc3)nc2-c2ccc(Cl)c(O)c2)n1)c1cccc2ccccc12,30.6%,32.9%,50.9%,30.9%,15.5%,51.4%,25.2%,26.5%,47.9%,93.8%,27.6%,17%,6.39% (active),45.9%,-9.57% (active),46.8%,12.9%,44.8%,27%
COc1ccc(-c2cc(-c3ccc(Cl)cc3)c(C#N)c(=O)n2Cc2ccc(C(=O)O)cc2)cc1,85.9%,100%,95.5%,78.6%,92.4%,98.3%,28.5%,108%,108%,109%,112%,54.3%,52.9%,95.6%,72.1%,67.8%,68.3%,69.1%,83.8%
O=S(=O)(NCCNc1nccc(-n2cnc3ccccc32)n1)c1ccc(Cl)cc1,101%,91.1%,95.3%,95.4%,103%,90.2%,92.1%,103%,99%,104%,104%,97.6%,99.5%,90.6%,117%,92.3%,96.7%,91.2%,103%
O=C(Nc1ccc(F)c(F)c1)c1cc(-c2ccc(F)cc2F)ccc1O,-9.76% (active),3.67% (active),3.88% (active),19%,2.98% (active),-19% (active),-1.71% (active),8.98% (active),9.53% (active),82.1%,18.5%,12.2%,-13.9% (active),4.13% (active),-28.1% (active),16.3%,-23.4% (active),12.5%,-9.01% (active)
